The full list was thinned out, with hits kept by preference.
nsP2pro primary: Primary qHTS for inhibitors of NSP2Pro chikungunya virus (CHIKV); Polyprotein P1234 (Chikungunya virus (strain S27-African prototype)), Q8JUX6; FRET peptide cleavage, nsP2pro, fluorescence 1 h; Potency, µM (highest dose often 24.9 µM), hits mostly inhibitors; actives 1.1% (n = 31,000); calls by dose curve; note: nearly all actives have a fitted effect of over 60% in size
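Recombinant nsP2pro (150 nM) was preincubated with compound 15 min at room temperature in 10 mM Tris-HCl pH 8.0, 0.01% Tween 20. Peptide 2 FRET substrate (2.5 uM) was then added and fluorescence read after 1 h. Seven-point series, up to 25 uM.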
A number is an active result; i = inactive; ! = not active in a repeat; [ ] = remark or other dose.

SMILES | nsP2pro primary
CCOC(=O)[C@H]1O[C@H]1C(=O)N[C@@H](CC(C)C)C(=O)NCCC(C)C | 7.08µM
O=C(NCc1ccccc1Cl)c1ccc2nnc(-c3ccoc3)n2c1 | 11.2µM
O=C(CCc1c[nH]c2ccccc12)N1CC(N(Cc2ccccc2)C2CCOCC2)C1 | i
CCOc1cc(/C=C(\C#N)C(=O)Nc2ccc(OC)cc2)ccc1OCc1cc(=O)n2nc(CC)sc2n1 | i
Cc1cc(=O)oc2c3c(ccc12)OCN(Cc1ccccc1Cl)C3 | i
CCC(C)/C=C(C)/C=C/C1=CC2=C(Cl)C(=O)C(C)(OC(C)=O)C(=O)C2=CN1C(CCC(=O)O)C(=O)O (centres undefined) | i
CCOc1ccc(C(Nc2ccccn2)c2ccc3ccc(C)nc3c2O)cc1C (centres undefined) | i
O=C(NCc1nnc2n1C(C(=O)N1CCCC1)CC2)Nc1cccnc1 (centres undefined) | i
O=C(O)c1ccnc2cc(C(OCC3CCC(F)(F)CC3)c3ccccc3Cl)[nH]c12 (centres undefined) | i
COc1ccc(-c2ccc3nc(-c4ccc(C)c(F)c4)oc3c2)c(OC)c1OC | i
CCN1CCN(c2ncc3c(n2)CCN(Cc2ccc(OC(C)C)cc2)C3)CC1 | i
CCCCCCCCCCCCCCCC(=O)OCC=C(C)C=CC=C(C)C=CC1=C(C)CCCC1(C)C | i
C=C1C(=O)OC2/C=C(\COO)CC/C=C(\COC(C)=O)CC(OC(=O)C(C)CC)C12 (centres undefined) | i
O=C1c2ccccc2NC(c2ccccc2O)N1Cc1ccccc1 (centres undefined) | i
O=c1oc2c3c(ccc2c2ccccc12)OCN(Cc1cccc(Cl)c1)C3 | i
Cc1scc2c1C(=O)NS2(=O)=O | i
Cc1cc(N[S+](=O)([O-])c2cc3c(cc2Cl)NC(=O)CO3)ccc1Br | i
O=C(N[C@H]1CO[C@H]2[C@@H]1OC[C@@H]2Nc1nccc(-c2ccco2)n1)c1ccco1 | 1µM
O=C(NCc1ccc(Cl)cc1)c1ccc2nnc(-c3cc[nH]c3)n2c1 | i
CCCOc1ccccc1C(=O)Nc1nc2c(s1)CCCC2 | 12.6µM
Oc1ccc(CNc2cc(Br)ccn2)c2cccnc12 | i
COCC1CCCN(C(=O)c2cc(Cn3c(C)nc4ccccc43)[nH]n2)C1 (centres undefined) | i
COc1ccc(Nc2ccc3c(n2)CN(Cc2ccccc2F)C(=O)CO3)cc1 | i
Cc1nc(CCNC(=O)[C@H]2CCC[C@H](O)C2)nc2c1CCC2 | i
O=C1NC(=NCc2cccs2)S/C1=C/c1ccc2ncccc2c1 | i
SMILES | nsP2pro primary
O=C(Cn1nc(-c2cccnc2)ccc1=O)NCCc1ccccc1 | i
COc1cc(O)c(C(CC(=O)N2CCCC(C(F)(F)F)C2)c2ccc3c(c2)OCO3)c(OC)c1 (centres undefined) | i
CCC[C@@H](NC(=O)[C@@H]1[C@H]2CCC[C@@H]2CN1C(=O)[C@@H](NC(=O)[C@@H](NC(=O)c1cnccn1)C1CCCCC1)C(C)(C)C)C(=O)C(=O)NC1CC1 | 7.94µM
Oc1ccc(Nc2nc(-c3ccncc3)nc3ccccc23)cc1F | i
O=S1(=O)N=C(Oc2ccccc2Br)c2ccccc21 | i
CS(=O)(=O)Nc1ccc2oc3c(OC(F)F)ccc(C(=O)Nc4c(Cl)cncc4Cl)c3c2c1 | i
COc1ccc(Nc2ccc3c(n2)CN(Cc2ccccc2C)C(=O)CO3)cc1 | 4.47µM
CC(C)CCC[C@@H](C)[C@H]1CC[C@H]2[C@@H]3CC[C@H]4C[C@@H](O)CC[C@]4(C)[C@@H]3CC[C@]12C | i
O=C(Nc1cncc(NC(=O)c2cccs2)c1)c1cccs1 | i
CCN(CC)c1ccc2c(O)c(C=Nc3ccc(CC(=O)O)c(-c4c5c(nc6ccccc46)CCC(C(=O)NN)C5)c3)c(=O)oc2c1 (centres undefined) | i
CCn1ncnc1C(C)NC(=O)Cn1nc(-c2ccccc2)n(CC)c1=O (centres undefined) | i
COc1cc(C(=O)NC2CCN(C)CC2)c(F)cc1Nc1ncc2c(n1)N(C1CCCC1)CC(F)(F)C(=O)N2C | i
Cc1ccc(-c2ccc(=O)n(CC(=O)NCCc3ccncc3)n2)cc1 | i
O=c1cc(-c2ccncc2)oc2c(-c3cccc(CO)c3)nccc12 | 14.1µM
O=C(Nc1nc2c(s1)CCCCCC2)Nc1ccc(F)cc1F | i
N/C(=N\c1nnc(-c2ccncc2)s1)Nc1ccc(F)c(C(F)(F)F)c1 | i
O=C(NCc1ccnc2[nH]ccc12)c1cccc(Br)c1 | 11.2µM
COCC(=O)N[C@@H]1CCC[C@@H](C(=O)NC2CC2)CC(=O)N(C)C1 | i
CC(C)CNC(=O)c1cc(-c2ccsc2)nc2c1cnn2C | i
CC(=O)c1ccc(N2CCN(S(=O)(=O)c3ccc(N4CCCC4=O)cc3)CC2)cc1 | i
O=C(O)c1ccc(CCCc2ccc(OCCc3ccc(F)cc3)cc2)o1 | i
O=C(NCCc1ccc(Cl)cc1)C1CCc2nnc(CN[S+](=O)([O-])c3ccccc3Cl)n21 (centres undefined) | i
O=C(C[C@@H]1CCNC[C@@H]1Cc1cc(CN2CCCCC2)on1)NCc1cccs1 | i
Cc1ccsc1CN1CCc2nc(N3CCN(c4ccccc4F)CC3)ncc2C1 | i
FC(F)(F)c1ccccc1-c1nc(NCc2cccc3ccccc23)c2ccccc2n1 | i
SMILES | nsP2pro primary
O=C(O)Cc1cc(I)c(Oc2ccc(O)c(I)c2)c(I)c1 | i
CC(C)C[C@@H](N)C(=O)N[C@H]1C(=O)N[C@@H](CC(N)=O)C(=O)N[C@H]2C(=O)N[C@H]3C(=O)N[C@H](C(=O)N[C@H](C(=O)O)c4cc(O)cc(O)c4-c4cc3ccc4O)[C@H](O)c3ccc(c(Cl)c3)Oc3cc2cc(c3O[C@@H]2O[C@H](CO)[C@@H](O)[C@H](O)[C@H]2O[C@H]2C[C@](C)(N)[C@H](O)[C@H](C)O2)Oc2ccc(cc2Cl)[C@H]1O | i
CCCS(=O)(=O)NC1CC(N(C)c2ncnc3[nH]ccc23)C1 (centres undefined) | i
O=C(COc1ccccc1)N[C@H]1CO[C@H]2[C@@H]1OC[C@@H]2Nc1nccc(-c2ccco2)n1 | 12.6µM
O=C(NCc1nnc(-c2cc3ccccc3[nH]2)s1)c1ccccc1 | i
COc1ccc(CNC(=O)c2ccc3nnc(C4CCOCC4)n3c2)cc1 | i
Nc1ccccc1 | i
C=C1CCC2C(C)(C)CC(=O)CC2(C)C1CCC(C)CCO (centres undefined) | i
COC1=C(OC)C(=O)C(CC=C(C)CCC=C(C)CCC=C(C)CCC=C(C)CCC=C(C)CCC=C(C)CCC=C(C)CCC=C(C)CCC=C(C)CCC=C(C)C)=C(C)C1=O | i[2.68 µM]
O=C(Nc1nc(-c2ccccc2)cs1)c1ccncc1NS(=O)(=O)c1cccnc1 | i
CCOc1ccc(NC(=O)NCCCN2CCN(c3ccc(OC)cc3)CC2)cc1 | i
O=C(O)c1ccc(-c2ccc3ncnc(NCc4nccs4)c3c2)o1 | 11.2µM
COC(=O)CC(O)C1OC(c2ccccc2)C(O)C1O (centres undefined) | i
CCCC1CC(C(=O)NC(C(C)Cl)C2OC(SC)C(OP(=O)(O)O)C(O)C2O)N(C)C1 (centres undefined) | i
Cc1ccc(-c2ccc(=O)n(CCNCCc3ccccc3)n2)cc1 | i
O=c1ccc(-c2cccs2)c2n1C[C@H]1C[C@@H]2CN(S(=O)(=O)c2ccccc2)C1 | 15.8µM
O=C(O)c1cc(O)c(O)c(O)c1 | 12.4µM!
Cc1cc2ncc(C(=O)NCc3ccccc3Cl)cn2n1 | i
CC(C)C(=O)OC[C@H]1O[C@H](O[C@H]2O[C@H](CO)[C@@H](O)[C@H](O)[C@H]2O)[C@H](O)[C@@H](O)[C@@H]1O | i
CC1=C(C(=O)Nc2ccccc2)C(c2cc(C)ccc2C)N2C(CC(=O)NC(C)C)=CSC2=N1 (centres undefined) | i
CCOC(=O)c1nn(-c2ccc(OC)cc2)c(=O)c2c(N)scc12 | 11.2µM
Cc1cc(NC(=O)Nc2nnc(-c3cccnc3)s2)ccc1Br | i
